The values below come from PubChem BioAssay (NCATS).

Experiment [1] can be described thus: Cell Viability - LYMP2-005 (AID 967). Further: series mostly up to about 92 µM. In a few lines: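 qHTS viability screen in LYMP2-005 cells: 24 h at 37 C with compound, ATP luminescence via CellTiter-Glo, AC50 from Hill curves.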
Experiment [2] in a line: Cell Viability - LYMP2-009 (AID 968). Further: nearly all actives have a fitted effect of over 55% in size. Further: potency means the concentration at half of the fitted maximal effect.
A short description of experiment [3]: Cell Viability - LYMP2-011 (AID 969). Further: nearly all actives have a fitted effect of over 60% in size. Further: potency means the concentration at half of the fitted maximal effect. The method in brief:
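2500 cells/well, 5 hr 37 C; compound added, 24 hr 37 C; CellTiter-Glo 30 min RT; luminescence. qHTS concentration-response, Hill-equation AC50. Tetraoctylammonium bromide positive control.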

A short description of experiment [4]: Cell Viability - LYMP2-013 (AID 970). Further: nearly all actives have a fitted effect of over 55% in size. Further: potency means the concentration at half of the fitted maximal effect. In a few lines:
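qHTS; 2500 lymphoblastoid cells/well; 5 hr 37 C settle; cpd 24 hr 37 C; CellTiter-Glo, 30 min RT; luminescence. AC50 = Hill fit.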

The nature of experiment [5]: Cell Viability - LYMP2-015 (AID 971). Further: nearly all actives have a fitted effect of over 55% in size. Further: potency means the concentration at half of the fitted maximal effect. In a few lines:
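Luminescent ATP read-out (CellTiter-Glo) served as the viability measure after lymphoblastoid cells were exposed to compounds for 24 hours at 37 C. Concentration-response data were fitted with the Hill equation to give AC50.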

Experiment [6] is described as follows: Cell Viability - LYMP2-017 (AID 972). Further: series mostly up to about 92 µM; nearly all actives have a fitted effect of over 55% in size. The method in brief: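 2500 cells/well, 5 h 37 C; cpd 24 h 37 C in complete medium; CellTiter-Glo, 30 min RT; luminescence (ATP). AC50 via Hill fit, qHTS.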
Experiment [7] is described as follows: Cell Viability - LYMP2-019 (AID 973). Further: nearly all actives have a fitted effect of over 55% in size. Further: potency means the concentration at half of the fitted maximal effect. The method in brief: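 Luminescent ATP read-out (CellTiter-Glo, 30 min room temperature) served as the viability measure after 24 hr treatment of lymphoblastoid cells at 37 C. Concentration-response data were fitted to the Hill equation for AC50.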
Experiment [8] in a line: Cell Viability - LYMP2-021 (AID 974). In a few lines:
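Plate 2500 lymphoblastoid cells per well and incubate 5 hr at 37 C. Add compounds over a concentration range and incubate 24 hr at 37 C. Add CellTiter-Glo, wait 30 min at room temperature, read luminescence.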

Experiment [9] can be described thus: Cell Viability - LYMP2-023 (AID 975). Further: nearly all actives have a fitted effect of over 55% in size. Further: potency means the concentration at half of the fitted maximal effect. In a few lines: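 2500 cells/well, 5 hr 37 C; cpd 24 hr 37 C; CellTiter-Glo, 30 min RT; luminescence. qHTS conc-response, Hill fit -> AC50. Pos ctrl tetraoctylammonium bromide.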
A short description of experiment [10]: Cell Viability - LYMP2-002 (AID 977). Further: potency means the concentration at half of the fitted maximal effect. In a few lines: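 Luminescent ATP readout (CellTiter-Glo, 30 min room temperature) after 24 h compound exposure at 37 C of a human lymphoblastoid line, 2500 cells/well. AC50 values derived by standard Hill fitting of qHTS concentration-response data.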
A short description of experiment [11]: Cell Viability - LYMP2-006 (AID 978). Further: nearly all actives have a fitted effect of over 60% in size. Further: potency means the concentration at half of the fitted maximal effect. The method in brief:
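Concentration-dependent loss of intracellular ATP in a human lymphoblastoid line after 24 hr treatment at 37 C was measured by CellTiter-Glo luminescence, with AC50 values obtained from standard Hill-equation modelling.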

Experiment [12] can be described thus: Cell Viability - LYMP2-007 (AID 979).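 Further: cells exposed to compound for 24 h before reading; nearly all actives have a fitted effect of over 60% in size.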 Further: potency means the concentration at half of the fitted maximal effect. The method in brief: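 Luminescent ATP signal (CellTiter-Glo) serves as the viability read-out after 24 hr compound treatment of lymphoblastoid cells in complete medium at 37 C. Concentration-response data were fitted to the Hill equation to give AC50 values.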
A short description of experiment [13]: Cell Viability - LYMP2-008 (AID 980). Further: nearly all actives have a fitted effect of over 60% in size. Further: potency means the concentration at half of the fitted maximal effect. The method in brief: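 qHTS, human lymphoblastoid line, 2500 cells/well; 5 hr preincubation, 24 hr compound, 37 C. CellTiter-Glo ATP luminescence. AC50 via Hill equation. Tetraoctylammonium bromide positive control.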
Experiment [14] in a line: Cell Viability - LYMP2-010 (AID 981). Further: nearly all actives have a fitted effect of over 55% in size. Further: potency means the concentration at half of the fitted maximal effect. In a few lines:
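Luminescent ATP signal (CellTiter-Glo) served as the viability read-out. Cells of the human lymphoblastoid line were treated with compound over a concentration range for 24 hours at 37 C, and AC50 values came from Hill-equation modeling.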

Experiment [15] is described as follows: Cell Viability - LYMP2-012 (AID 982).
Experiment [16] is described as follows: Cell Viability - LYMP2-014 (AID 983). Further: nearly all actives have a fitted effect of over 50% in size. Further: potency means the concentration at half of the fitted maximal effect. The method in brief:
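Luminescent ATP signal (CellTiter-Glo, 30 min at room temperature) serves as the viability read-out after 24 hr compound exposure at 37 C. Cells were seeded at 2500 per well and settled 5 hr beforehand.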

Experiment [17] is described as follows: Cell Viability - LYMP2-016 (AID 984). Further: nearly all actives have a fitted effect of over 55% in size. In a few lines: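 Acute toxicity in a Coriell human lymphoblastoid line is scored as loss of intracellular ATP over 24 h of treatment in complete medium. CellTiter-Glo signal is fitted across concentrations with the Hill equation to give AC50.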
A short description of experiment [18]: Cell Viability - LYMP2-018 (AID 985). Further: nearly all actives have a fitted effect of over 50% in size. Further: potency means the concentration at half of the fitted maximal effect. In a few lines: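 Luminescent ATP signal (CellTiter-Glo, read after 30 min at room temperature) reports viable cells after 24 hr compound treatment at 37 C. Concentration-response data were fitted to the standard Hill equation for AC50.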
A short description of experiment [19]: Cell Viability - LYMP2-025 (AID 976). Further: potency means the concentration at half of the fitted maximal effect. In a few lines:
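Seed 2500 LYMP2-025 cells/well; 5 hr at 37 C; add compound; 24 hr at 37 C; add CellTiter-Glo; 30 min RT; read luminescence. AC50 from Hill-modelled concentration-response.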

Inconclusive results are not listed. The source made the active and inactive calls. The call rests on the fitted dose curve; in most records, active means well fitted curve in the direction sought with a large enough effect; inconclusive means small, poorly fitted or top-dose-only effect, or another doubt; inactive means no such curve, though single readings can be large; an effect the other way counts as inactive or inconclusive.

As to `CC(C)=CCl`, in [1], the compound was classed as inactive. The Potency entry in experiment [2], in experiment [3], in experiment [4], in experiment [5], in experiment [6] and in [7] was “inactive” throughout. Besides, the Potency result in [8], in experiment [9], in experiment [10], in [11], in experiment [12] and in [13] was “inactive” in each case. The Potency entry in [14], in experiment [15], in experiment [16], in experiment [17] and in experiment [18] was “inactive” throughout.
Take `CC(C)C=O`: the result in experiment [1] was inactive. Besides, the Potency entry in experiment [2], in experiment [3], in experiment [4], in [5], in experiment [6] and in experiment [7] was “inactive” throughout. Further, the Potency result in [8], in [9], in experiment [19], in [10], in [11] and in experiment [12] was “inactive” in each case. The Potency result in experiment [13], in [14], in experiment [15], in experiment [16], in experiment [17] and in [18] was “inactive” each time.
Take `C[C@@H]1CC2(OC3C[C@@]4(C)C5=CC[C@H]6C(C)(C)C(O[C@@H]7OC[C@@H](O)[C@H](O)[C@H]7O)CC[C@@]67C[C@@]57CC[C@]4(C)C31)OC(O)C1(C)OC21` (stereo partly drawn): the Potency entry in [2], in experiment [3], in [4], in experiment [5], in [6] and in experiment [7] was “inactive” throughout. Moreover, the Potency result in experiment [8], in experiment [9], in experiment [19], in [11], in experiment [12] and in [13] was “inactive” each time. The Potency entry in experiment [14], in [16], in experiment [17] and in experiment [18] was “inactive” in each case.
For `O=C1OC(=O)c2cc([N+](=O)[O-])ccc21`, in [1], the call was inactive. Besides, the Potency entry in experiment [2], in experiment [3], in experiment [4], in experiment [5], in experiment [6] and in experiment [7] was “inactive” throughout. Further, the Potency entry in experiment [9], in experiment [19], in [10], in [11], in experiment [12] and in experiment [13] was “inactive” throughout. The Potency result in [15], in experiment [16], in experiment [17] and in [18] was “inactive” each time.
With `O=C(O)c1ccc(Cl)cc1Cl`, the Potency result in experiment [2], in experiment [3], in experiment [4], in experiment [5], in [7] and in experiment [8] was “inactive” throughout. Also, the Potency result in experiment [9], in [19], in [10], in experiment [11], in [12] and in [13] was “inactive” each time. The Potency entry in [14], in experiment [15], in [16], in [17] and in experiment [18] was “inactive” in each case.
As for `c1ccc2c(c1)Oc1ccccc1S2`, the compound was classed as inactive in experiment [1]. In addition, the Potency entry in experiment [2], in [3], in [4], in [5], in experiment [7] and in [8] was “inactive” throughout. In addition, the Potency result in experiment [9], in experiment [10], in [11], in [12], in experiment [13] and in experiment [14] was “inactive” in each case. In addition, the Potency result in experiment [15], in [16], in [17] and in experiment [18] was “inactive” each time. Besides, the Potency in experiment [19] was 0.001 µM (active).
Take `CC1=C(/C=C/C(C)=C/C=C/C(C)=C\C=O)C(C)(C)CCC1`: the Potency in experiment [2] is 50.1 µM (active); in experiment [3], 50.1 µM (active); in experiment [4], 50.1 µM (active); in experiment [5] it was 39.8 µM (active); in experiment [7] it was 50.1 µM (active); in experiment [9] it was 50.1 µM (active). Also, the Potency in [10] was 50.1 µM (active); in experiment [11], 50.1 µM (active); in experiment [12], 50.1 µM (active); in experiment [13] it was 50.1 µM (active); in experiment [14], 39.8 µM (active); in [16], 63.1 µM (active). The Potency in experiment [18] is 50.1 µM (active).
On to `Cc1c(N)cccc1N`, for which the Potency entry in experiment [2], in experiment [3], in experiment [4], in experiment [5], in experiment [6] and in [7] was “inactive” throughout. Further, the Potency entry in experiment [8], in [9], in experiment [10], in [11], in [12] and in experiment [13] was “inactive” in each case. The Potency result in experiment [15], in experiment [16], in experiment [17] and in experiment [18] was “inactive” in each case.
As to `ClC/C=C/CCl`, the result in experiment [1] was inactive. Also, the Potency result in [2], in experiment [3], in experiment [4], in [5], in [6] and in experiment [8] was “inactive” in each case. The Potency result in [10], in [11], in [12], in experiment [13], in experiment [14] and in [16] was “inactive” throughout. For the same compound, the Potency entry in [18] is “inactive”.
